# Compounds with a hit are over-represented: about 19% of the library has one in this group of screens.
# HT1080 IDH1KD tx: qHTS for induction of synthetic lethality in tumor cells producing 2HG: qHTS for the HT-1080-IDH1KD cell line. HT-1080 IDH1 knockdown viability, ATP luminescence, 48 h. Potency, µM (doses to about 46.1 µM), inactives show at the top dose activity, negative = toxicity, hits mostly cytotoxic. actives 2% (n = 360,000). AID 686971, 2013;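 note: potency is the fitted concentration of half-maximal effect; 0% = DMSO wells and -100% = cell-free medium wells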
#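 Cytotoxicity counter-line: IDH1KD HT-1080, 48 h, CellTiter-Glo. Curves classed by r2, magnitude and activity.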
# DT40 TDP1 no CPT: qHTS for Inhibitors of human tyrosyl-DNA phosphodiesterase 1 (TDP1): qHTS in cells in absence of CPT; DT40 Tdp1-/- hTDP1 cells, no CPT, ATP luminescence, 48 h; Potency, µM (series often up to 46.2 µM), inactives show top-dose activity change, negative = growth inhibition, actives largely listed as inhibitors; actives 15% (n = 420,000); AID 686978, 2013; note: potency is the fitted concentration of half-maximal effect; nearly all actives have a fitted effect of over 55% in size
#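 Readout: luminescence from CellTiter-Glo after 30 min in the dark at RT. Cells: DT40 Tdp1-/- with stable hTDP1, 400/well. Exposure: compounds alone, ≥48 hr, 37 °C.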
# uPA generation: qHTS for Inhibitors of Cell Surface uPA Generation | cell surface uPA generation assay, qHTS | Potency, µM (series often up to 38.3 µM), without a hit: at the top dose activity change, negative = inhibition, actives largely listed as inhibitors | actives 0.31% (n = 330,000) | AID 540303, 2011; active = well fitted inhibition curve with a large enough effect; inconclusive = small, poorly fitted or top-dose-only effect; inactive = no such curve, though single readings can be large or run the other way; tested in mouse RAW 264.7 cells; note: potency is the fitted concentration of half-maximal effect; nearly all actives have a fitted effect of over 55% in size
# IL-1B inflam inh: qHTS for Inhibitors of Inflammasome Signaling: IL-1-beta AlphaLISA Primary Screen; THP-1 LPS/ATP IL-1B secretion, AlphaLISA, 16 h; hits give low values; activity change, % at 57.5 µM; actives 4.7% (n = 360,000); in the data active = activity change below about -50%; inconclusive = mostly about -30% to -49%
#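 Secreted IL-1B measured by AlphaLISA bead assay after 16 h compound exposure of THP-1 cells; compounds (final up to 57.5 uM) added 1 h before LPS (250 ng/mL) and ATP (1.25 mM) stimulation; lower signal means less secretion.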
# TDP1 cell CPT: qHTS for Inhibitors of human tyrosyl-DNA phosphodiesterase 1 (TDP1): qHTS in cells in presence of CPT; chicken DT40 Tdp1-/-;hTDP1 cells + 20 nM CPT, ATP luminescence, 48 h; Potency, µM (highest dose often 46.2 µM), for inactives: at the highest dose activity change, negative = growth inhibition, usual class: inhibitors; actives 12% (n = 420,000); AID 686979, 2013; note: potency is the fitted concentration of half-maximal effect; nearly all actives have a fitted effect of over 55% in size
#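 Chicken DT40 Tdp1-/- cells stably complemented with human TDP1 were seeded at 400 cells/well in medium containing 20 nM camptothecin, exposed to pin-transferred compounds, and grown at 37 °C for at least 48 hr. Viability was read as ATP luminescence.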
# HT1080NT lethal: qHTS for induction of synthetic lethality in tumor cells producing 2HG: qHTS for the HT-1080-NT fibrosarcoma cell line; Potency, µM (highest dose often 46.1 µM), for inactives: top-dose activity, negative = less viability, actives largely listed as cytotoxic; actives 1.6% (n = 360,000); HT-1080-NT fibrosarcoma viability, CellTiter-Glo ATP luminescence, 48 h;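 note: NT is the 2HG producing partner of a matched IDH1 knockdown line; potency is the fitted concentration of half-maximal effect; 0% = DMSO-treated cells and -100% = media-only wells without cells; nearly all actives have a fitted effect of over 55% in size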
#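 HT-1080-NT; 750 cells/well; 5% FBS RPMI; 48 h compound, 37 degrees C; CellTiter-Glo luminescence; curve fitting and curve-class assignment.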
# The depositor's hits bear a star; u = inconclusive; x = no result given. Unless noted, calls come from the whole dose curve; as a rule, active = well fitted curve in the direction sought with a large enough effect; inconclusive = small, poorly fitted or top-dose-only effect, or another doubt; inactive = no such curve, though single readings can be large; an effect the other way counts as inactive or inconclusive. Unless noted, % is set by controls: 0 for no effect and ±100 for the full control effect.
SMILES,HT1080 IDH1KD tx,DT40 TDP1 no CPT,uPA generation,IL-1B inflam inh,TDP1 cell CPT,HT1080NT lethal
Cc1cc(N/N=C/c2c(O)ccc3ccccc23)nc(-c2ccccc2O)n1,u,2.6µM*,0%,27,8.2µM*,u
Cc1oc(=O)c(NC(=O)c2ccccc2)cc1C(N)=O,-4%,-2%,3%,19,24%,-18%
CC(C)(CC(=O)O)CC(=O)N1CCN(c2nc3ccc(Cl)cc3s2)CC1,1%,11%,u,28,-16%,-1%
CCOC(=O)CN(C(=O)CSc1nnc(-c2cccc(OC)c2)o1)c1ccc(F)cc1,-9%,16µM*,-7%,39,u,-20%
Cc1cc(-c2ccc(C(C)C)c(S(=O)(=O)N3CCOc4ccccc43)c2)on1,-22%,18µM*,-1%,-16,u,-9%
COc1ccc(CC(=O)OCC(=O)NC2CCCCC2)cc1OC,3%,1%,-5%,21,3%,3%
Cc1ccc(-c2noc(CNC(=O)COc3cc(C)c(Br)c(C)c3)n2)cc1,x,-7%,x,x,-2%,x
COc1ccc(C2=Nc3ccccc3N(C(=O)c3ccc4ncccc4c3)C2C(=O)NC2CCCC2)cc1 (centres undefined),u,9.2µM*,x,-6,8.2µM*,u
CCN(C(=O)c1ccc2c(SCC(=O)O)c3c(nc2c1)CCC3)c1cc(Cl)ccc1OC,0%,-13%,1%,4,-3%,8%
O=C(C1CCN(S(=O)(=O)c2cccc3nonc23)CC1)N1CCN(c2ccccc2)CC1,x,23µM*,x,x,u,x
COc1ccc2nc(NC(=O)c3nc(S(=O)(=O)Cc4ccccc4)ncc3Cl)sc2c1,x,1.3µM*,x,x,1µM*,x
CN1C(C(=O)NCCc2cccs2)CC2Cn3c(nc4cc(Cl)c(Cl)cc43)C21 (centres undefined),3%,u,-3%,-7,u,7%
Cc1nc(N2CCOCC2)c2c(C)c(C(=O)Nc3ccc(F)cc3Cl)sc2n1,14%,1%,-2%,-14,-9%,22%
O=C(Nc1cccc2c1CCCC2)c1cc([N+](=O)[O-])ccc1Cl,21µM*,26µM*,-11%,u,u,16µM*
Cc1ccc(C(C)C)c(OCCSc2nc3ccccc3n2CC(O)CO)c1 (centres undefined),x,16µM*,x,x,13µM*,x
CCc1nn(CC(=O)NCCCOC)c(=O)c2cc3occc3n12,x,-9%,x,x,-11%,x
COc1ccc(C(O)c2nc(-c3ccc(F)c(Cl)c3)cs2)cc1 (centres undefined),u,u,x,0,u,u
O=C(COC(=O)CCc1nc2ccccc2c(=O)[nH]1)Nc1ccccc1OC(F)F,1%,18%,13%,6,3%,-5%
COc1ccc(Cl)cc1NC(=O)c1sc2nc(C)nc(N3CCOCC3)c2c1C,-1%,-1%,12%,-9,-19%,10%
CC(Sc1nc(NCc2ccccc2)nc(N2CCOCC2)n1)C(=O)Nc1ccccc1 (centres undefined),-17%,21µM*,1%,21,u,-7%
Cc1ccc(C(=O)NCc2cccs2)cc1S(=O)(=O)N1CCCCC1,0%,-17%,-1%,1,0%,-4%
